Molecules are shown by their SMILES. This is part of a sample that, as a whole, favours compounds with a hit. Of some 83,000 tested, about 20% had one in any assay.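 In brief: 96-well plates, 48 h treatment, single concentration, percent growth endpoint.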 A number with no mark means an inactive call. The source made the active and inactive calls. The calls were made as follows: active = growth percent below 10; inactive = the rest.

We go through 38 compounds from PubChem BioAssay (NCI).

For the experiment, the system named is HCT-116 colon. Kind of experiment: NCI-60 one-dose screen, 48 h (100 = growth as untreated, 0 = no growth, -100 = all killed). Particulars: 10 µM unless noted.
For the compound `Cc1cc(C)c(C=O)c(C)c1`, the growth is 83.1%.
For the compound `CS(=O)(=O)Nc1cc(-c2ccc3ncnc(Nc4ccc5[nH]ncc5c4)c3c2)cnc1Cl`, the growth is 92.2%.
As to `COc1ccc(CNCCN2C(=O)c3ccc4c5c(ccc(c35)C2=O)C(=O)N(CCNCc2ccc(OC)cc2)C4=O)cc1`, the growth is -72.4% (active).
For `O=c1[nH]c2c(s1)CCCC2CN1CCCCC1` (stereo not drawn), the growth was 76.8%.
`CCCc1cc2c(cc1Br)OCO2`: the growth was 84.5%.
With `CCN(CCNc1cc(OC)cc2cccnc12)CCc1ccccc1` the figure was 59.8%.
`Cc1c([N+](=O)[O-])cc(C(C)(C)C)cc1[N+](=O)[O-]`: the growth was 87.3%.
The result for `COc1ccccc1/C=C1\Oc2cc(OCCCN3CCCC3)ccc2C1=O` reads 50.9%.
The result for `O=C(O)CNC(=O)CN1C(=O)c2ccccc2C1=O` reads 89.3%; that for `CCN(CC)CCCC(Nc1c2ccc(Cl)cc2nc2ccc(OC)cc12)c1ccc(Cl)cc1` (stereo not drawn), -88.8% (active).
On to `COc1cc(CNC(=O)CCCCC[P+](c2ccccc2)(c2ccccc2)c2ccccc2)c(OC)c2c1OCO2`, for which the growth is 50.4%.
The result for `COc1cccc2cc(-c3cc4ccccc4[nH]3)/c(=N/C(=S)Nc3ccc(C)cc3)oc12` reads 49.3%; that for `COc1cc2nnn3c4ncccc4c(N=O)c3c2cc1OC`, 28.9%; that for `COc1cc(NCC(O)CN(CC(C)C)C2CCCC2)c2ncccc2c1` (stereo not drawn), 68%.
The result for `CCCCCCCCN1C(=O)/C(=c2\sc3n(c2=O)C2C(NN=3)N(CC)C(=O)N2CC)c2ccccc21` (stereo not drawn) reads 63.2%; that for `O=C(Nc1ccccc1)Oc1ccccc1-c1ccccc1`, 77.6%.
Take `CC1(c2ccccc2)NC(=O)N(CC(=O)Nc2cccc(I)c2)C1=O` (stereo not drawn): the growth was 97.5%.
As for `COc1cc(NCC(O)CN(CC(C)C)CC(C)C)c2nc(C)ccc2c1` (stereo not drawn), the growth was 97.3%.
With `O=C(Nc1ccc(F)cc1)c1c(NC(=O)C(F)(F)F)sc2c1CCCCC2`, the growth was 1.79% (active).
The result for `O=C(/C=C\c1ccc(OCCCCCC[P+](c2ccccc2)(c2ccccc2)c2ccccc2)cc1)c1ccc2c(c1)OCCO2` reads -73.1% (active).
With `CCC(C)N(CCNc1cc(OC)cc2cccnc12)CCC(C)C` (stereo not drawn) the figure was 64.9%; with `COC(=O)Nc1ccc(NC(=O)OC)cc1`, 83.9%.
With `CCCCCCCCCCCCCCCCCCOc1ccccc1N` the figure was 44%; with `CCN1C(=O)N(CC)C2NC(SC)=NC21` (stereo not drawn), 104%; with `Cc1ccccc1C(c1ccccc1)c1ccccc1C`, 73.2%.
As to `CCNC(=O)c1[nH]cc(-c2ccc(OC)cc2)c1-c1cc(OC)cc(OC)c1`, the growth was 82.3%.
The result for `CN(C)Cc1c(-c2ccccc2)[nH]c2ccccc12` reads 67.9%; that for `O=C(Nc1cccc(Cl)c1)Oc1c(Br)c(Br)c(Br)c(Br)c1Br`, 80.3%.
On to `COc1ccc(Cl)cc1NC(=O)c1c(NC(=O)C(F)(F)C(F)(F)F)sc2c1CCCCC2`, for which the growth was -0.0954% (active).
The result for `COc1ccc(-c2c[nH]c(C(=O)O)c2-c2cc(OC)c3c(c2OC)OCO3)cc1` reads 106%; that for `COc1cc(-c2cc(=O)oc3cc(O)ccc23)c(OC)c2c1OCO2`, 98.4%.
The result for `COc1cc(NCCCN(CC(C)C)CC(C)C)c2ncccc2c1` reads 62%; that for `CCN(CC)S(=O)(=O)c1cccc([N+](=O)[O-])c1`, 80.7%; that for `Cn1ncc2c(Nc3ccccc3Cl)nc(Cl)nc21`, 99.4%.
The result for `COc1cc(NCCN(CC(C)C)C2CCCC2)c2ncccc2c1` reads 63.4%.
As for `CC(=O)OCC(=O)[C@@]1(O)CC[C@H]2[C@@H]3CC(=C(Br)Br)C4=CC(=O)CC[C@]4(C)[C@H]3C(=O)C[C@@]21C`, the growth is 68.3%.
Take `Cc1ccc(-c2c(Br)c(OC(=O)CO[C@@H]3C[C@H](C)CC[C@H]3C(C)C)c(-c3ccc(C)cc3C)c(Br)c2OC(=O)CO[C@H]2C[C@@H](C)CC[C@@H]2C(C)C)c(C)c1`: the growth was 89.4%.
Turning to `COc1cc(/C=C/C(=O)c2c(C)oc3nc[nH]c(=O)c23)ccc1O`, the growth is 102%.
